# The supplement of paper PMC3334620
# In all, about 33,000 sequences were measured (“E-score (-0.5 to 0.5)”: median about -0.016, highest 2% from about 0.32 on). The entries come from a sample that favours the highest values as a whole.
# Target: T1, Stp1 (UniProt B3LFK1)
# T1 sequence: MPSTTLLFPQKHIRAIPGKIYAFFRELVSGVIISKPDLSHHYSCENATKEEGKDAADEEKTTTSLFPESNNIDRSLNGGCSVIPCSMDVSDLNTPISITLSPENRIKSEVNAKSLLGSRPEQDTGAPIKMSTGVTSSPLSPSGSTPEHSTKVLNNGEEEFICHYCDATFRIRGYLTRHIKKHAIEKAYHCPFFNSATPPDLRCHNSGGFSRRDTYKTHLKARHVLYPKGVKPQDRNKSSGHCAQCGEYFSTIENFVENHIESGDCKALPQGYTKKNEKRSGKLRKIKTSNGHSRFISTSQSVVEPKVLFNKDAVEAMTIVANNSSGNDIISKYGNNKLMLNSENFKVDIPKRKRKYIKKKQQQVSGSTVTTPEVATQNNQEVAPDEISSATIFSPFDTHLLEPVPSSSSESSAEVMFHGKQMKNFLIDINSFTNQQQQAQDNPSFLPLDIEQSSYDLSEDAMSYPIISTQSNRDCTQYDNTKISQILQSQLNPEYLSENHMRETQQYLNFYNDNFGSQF
# Test: PBM E-score (8-mer binding enrichment) (E-score (-0.5 to 0.5)); higher = stronger / more preferred TF binding
# Conditions: protein concentration: 200 nM; construct: GST-full length
# Description: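 Universal 'all 10-mer' protein binding microarrays (Agilent AMADID 015681) probed with GST-tagged S. cerevisiae TFs (full-length or DBD) made by in vitro transcription/translation (PURExpress), about 100-200 nM. Bound TF was detected with fluorescent anti-GST. Each ungapped 8-mer (which stands for itself and its reverse complement) is scored by the PBM enrichment score (E-score), a modified Wilcoxon-Mann-Whitney statistic from -0.5 to +0.5, computed with the Universal PBM Analysis Suite. Scale: above 0.35 generally sequence-specific binding.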
row,Sequence,PBM E-score
1,AGCGCCCT,0.319
2,GAGGCGCC,0.414
3,CATATGGG,-0.035
4,AAAAAGCC,0.34
5,CTTCTAGC,-0.0527
6,CATGTGGC,0.32
7,ATCGCTGA,-0.0887
8,CACTGGGG,-0.231
9,AGTATTCG,0.0476
10,TCCGTGAA,0.0172
11,ATTCTCAA,0.152
12,AGCCGTCC,0.308
13,CATGGTTA,0.105
14,AATTGCCC,0.0223
15,ACGGCGTC,0.472
16,ACAAGGCT,0.198
17,ATCAACCG,-0.0921
18,GGCGCCTA,0.362
19,ACCGTTCC,0.15
20,GCCGTGAC,0.294
21,GAAGTGAC,-0.0146
22,ACGGCGAA,0.465
23,AAGATTAA,0.084
24,GACGGCAA,0.325
25,GGCGCCCC,0.284

row,Sequence,PBM E-score
1,CACCGTCG,-0.114
2,AGACGCCA,0.00574
3,CGCGCTGA,-0.0138
4,CTCAGAAG,-0.0989
5,AGACAAAG,0.00552
6,ATGACTTC,0.00281
7,CCACCTGC,-0.021
8,CAGGGGCA,-0.0911
9,AAGACGGG,0.0493
10,ACGCGGCA,0.479
11,TACCGTAA,0.0576
12,AAACGGTA,0.166
13,GCAGAAAC,0.234
14,AGTGAATG,0.0894
15,CGCCGCTA,0.299
16,GCTCGAAC,-0.0559
17,CCGCCTTA,0.201
18,CCCCCGCG,-0.0598
19,AGGCACAC,0.0169
20,ACACACGT,0.0897
21,ACCGCGAT,0.0376
22,CCTTGATC,0.1
23,AGATAGTA,0.0718
24,CTCGCCGA,-0.0672
25,GGTTTGAA,0.0901

row,Sequence,PBM E-score
1,CACCCTAG,-0.172
2,CCTCTACC,-0.24
3,AAGAGGCA,0.363
4,AGGCATGC,0.144
5,GAACTGAC,0.0623
6,AGAATAAC,-0.00738
7,CCTAACAG,0.121
8,GGAAAAAA,0.149
9,ACCCGTGG,-0.0825
10,CATGCAAA,0.112
11,AAGGGCGC,0.354
12,CACGAGGG,-0.253
13,ACCGCGTA,0.051
14,AGCGTTTA,-0.127
15,CGGCGCCC,0.38
16,CCCGTGGA,-0.0712
17,CAGGGCAC,0.355
18,AGAACGGA,0.102
19,CCATGCCC,-0.0806
20,CATGTGGG,-0.144
21,ATGGCGTG,0.102
22,GAAATTTC,-0.153
23,GCCCTAGA,-0.0515
24,CTACGGCC,0.126
25,CAGCGATG,-0.0761

row,Sequence,PBM E-score
1,GCGCGGGA,0.163
2,GCTACACC,-0.0559
3,AGCGGCCC,-0.00454
4,ATAAATGG,0.0779
5,TATAGAGA,0.0248
6,AATATACG,0.017
7,CGGCTCTC,0.334
8,GCACGGGC,0.19
9,GATCGCAA,0.0331
10,ATGGCTAG,0.0312
11,ATCGTAGG,-0.121
12,ATGGTGCG,-0.0219
13,AAAAAGGC,0.249
14,ACTTAGGC,-0.0486
15,AGGGCACG,0.302
16,GTTAAGAA,0.0825
17,CGGCACCC,0.338
18,CGCAAGGC,0.388
19,GGCGCCAA,0.379
20,CATGCCGG,0.186
21,ACGGCTAG,0.235
22,AATGGCAC,0.275
23,ACGAGGCC,0.016
24,AAGTGCCA,0.163
25,CAAGCGCG,0.124

row,Sequence,PBM E-score
1,GCGATGTA,0.16
2,ACATAAGC,0.00404
3,CGGCACGA,0.459
4,GAGAACAA,0.145
5,GCTTTGTA,0.135
6,AACTGCCG,0.329
7,AACTACGG,-0.0064
8,CAGCAATG,-0.194
9,GATGTGCC,0.185
10,AGAACGCA,-0.00423
11,ACGGTTAA,0.0599
12,CCGGCGAA,0.088
13,GAAAACGC,0.119
14,AGGCATAC,0.0863
15,CTGGTGCC,0.252
16,ACGCGCGG,0.316
17,CCGTTCTA,0.237
18,ACCGGCAG,-0.121
19,GCGGCTCC,0.315
20,AGGTACCC,-0.414
21,CACAGCCG,0.327
22,GGAGCCAC,-0.246
23,TCCCGTAA,-0.0808
24,GCACGTGA,0.135
25,CCGCCGCC,0.194

row,Sequence,PBM E-score
1,CCCGGCTC,-0.238
2,ATGGTGCC,0.372
3,CCGGCACC,0.254
4,ATGCCGTA,0.478
5,CGGCGCGA,0.477
6,CGTCAGAG,-0.0954
7,CAAGAGCC,0.21
8,AGGCTATG,-0.196
9,AGATTTCC,-0.00021
10,ACTGCCGC,0.412
11,AGCAACCC,-0.306
12,AAGGCAAA,0.247
13,AACGAGAC,-0.0773
14,AGGTGAAG,-0.132
15,ATGCGGTA,0.0546
16,CCACGCGG,0.18
17,ACCCTGAG,-0.216
18,ACAAACGA,0.129
19,ATCGGCTA,-0.108
20,ATTCCTCA,0.0196
21,AGGGGGCG,-0.0306
22,CGCACCAA,0.213
23,GTCACGGA,-0.0129
24,ATGCGAAC,-0.103
25,CGGCAATA,0.352

row,Sequence,PBM E-score
1,GGCCCCCA,-0.406
2,AATGTGCC,0.323
3,AGTTGGGA,-0.114
4,ACATAAAC,0.129
5,ACGGCAGA,0.367
6,CAGCGCCC,0.188
7,AAGTCCGT,-0.0471
8,CAACGGCC,0.173
9,GTCCTGTA,-0.121
10,CTGTGATC,-0.0819
11,CTGCATTC,-0.111
12,ATATCGAG,0.123
13,AGCATGCG,0.016
14,CCGCGCGC,0.381
15,CTTATTGC,0.0179
16,CCCTCTTC,-0.308
17,CAGCACTA,-0.0254
18,CGGCACAG,0.398
19,ACTGCGCT,-0.19
20,GTTTCTCA,-0.115
21,CACACGGC,0.471
22,GGGCAGAA,0.0536
23,GTCGCAAA,0.155
24,GACGGCTA,0.235
25,TCTCCGCA,-0.0488

row,Sequence,PBM E-score
1,ACGCCTCG,0.381
2,ATTACTTC,-0.0579
3,CCAAAGAA,0.068
4,AAGGCCGC,0.314
5,CCTGCGGA,0.0839
6,AAGGCAAC,0.274
7,GGATGAGA,-0.157
8,AAGGACCG,-0.117
9,AAGCGTAC,-0.161
10,CGGCATTA,0.436
11,CCCGCGCC,0.297
12,AACGGCTC,0.407
13,ACCCGTGA,-0.0351
14,CCGCGCCG,0.462
15,AAAGCACT,-0.0405
16,ACGGCTGA,0.147
17,CGGCAGAA,0.328
18,ACGCCCTA,0.127
19,CCGCACGG,0.448
20,AAGCCGGA,0.0672
21,AGTATTGA,0.0696
22,GAGACGGC,0.411
23,ATCGCGGC,0.238
24,AAACGGAT,0.259
25,CTAGGTCC,-0.102

row,Sequence,PBM E-score
1,GAGGCCGC,0.095
2,CGGACGGA,-0.0178
3,ACTCGGCA,0.324
4,CGCTTGGC,0.0526
5,CACCGCGA,-0.0402
6,CCTGCCCA,-0.259
7,AATGGCAT,0.356
8,CAGCGCGG,0.211
9,ACAACGAT,0.00545
10,GGAGGCAC,0.148
11,AATAAATA,0.35
12,CAAGGCTC,0.0922
13,GCCGTAGA,0.427
14,TGCGGCAA,0.412
15,CACTAAAA,0.123
16,CCAGAGAG,-0.245
17,CATACGGG,0.224
18,AATCGTAC,0.12
19,TGCACAAA,0.0921
20,CGACGGCC,0.0289
21,CGGCGATC,0.373
22,GGCTGAAA,0.103
23,CTGCGGCC,0.214
